Consider 14 compounds from PubChem BioAssay.

Calls of active or inactive are those of the source.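 How the source made its calls, unless noted: active means fluorescence slope higher than the sample average by over 3 SD (cut at about -0.22 in these data, passing the limit was not always enough); inactive means the rest.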

Experiment [1] is described as follows: inhibitors of TNFa-induced NFkB p65 translocation, primary screen, imaging, HUVEC, MLSMR starter and 10KST1 sets (AID 438;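 active means inhibition above 20% together with a positive visual image hit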;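 further: compound added about 3h40 before a 20 min TNFalpha stimulation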;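 on inhibition: signal is the nuclear over cytoplasmic p65 intensity ratio per well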). To be noted: HUVEC TNFa-induced p65 nuclear translocation; cell count: measured here: nuclei count (cytotoxicity indicator), at 2.08 µM; inhibition: at 2 µM, stronger effect = higher value, 0% TNFa-plus-vehicle, 100% no-TNFa wells.
Experiment [2] can be described thus: inhibitors of mutant huntingtin aggregation, primary screen, imaging, exon1htt(103Q)mCFP cells, high-content imaging (AID 483;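 active means visual image review flags a hit and inhibition of aggregation exceeds 20%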;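 further: compound exposure lasted 3 days before fixation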;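 on nuclei count: percent of the per-plate median nuclei count of sample wells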). As to conditions: exon1htt(103Q)mCFP cell line, aggregate imaging, at 2 µM; inhibition of aggregation: stronger effect = higher value; nuclei count: measured here: cell count, toxicity.
Experiment [3] in a line: inhibitors of E-selectin induction by TNFa, primary screen, imaging, HUVEC, immunofluorescence, MLSMR starter and 10KST1 sets (AID 487;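 active means visually confirmed hit in the image check and inhibition above 20%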;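 on inhibition: signal is fraction of cell area covered by stained E-selectin grains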;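 on nuclei count: 100% = median nuclei count of all wells on the same plate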). As to conditions: HUVEC TNFalpha-induced E-selectin immunofluorescence imaging, at 2 µM; inhibition: stronger effect = higher value; nuclei count: measured here: cell number, toxicity.
Experiment [4] addresses Voltage-gated potassium channel subunit beta-2 (Rattus norvegicus) (UniProt P62483). Nature of the experiment: KvBeta enzyme negative modulators, primary screen, biochemical, NADPH fluorescence (AID 622).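 Further: slope of raw intensity against log time taken from 70 to 1610 s.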 As to conditions: recombinant KvBeta, 4-cyanobenzaldehyde reduction, at 10 µM, stronger effect = higher value.
Experiment [5] shares this target. Briefly: KvBeta positive modulators, primary screen, biochemical, NADPH fluorescence (AID 623;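 active means NADPH fluorescence slope more negative than the mean of all samples by about 3 SD, 99.7% confidence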;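 further: fluorescence intensity change per second fitted from 20 to 320 s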). To be noted: Recombinant KvBeta, NADPH fluorescence decrease slope, 10 min; at 10 µM; stronger effect = lower value.
Experiment [6] has as its target Alpha-2C adrenergic receptor (Homo sapiens) (UniProt P18825). Nature of the experiment: modulators of alpha2C/GIRK thallium flux, primary screen, cell-based, HEK293 alpha2C/GIRK1/2 (AID 624;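 active means fluorescence slope after compound addition differing from the mean of all screened samples at 99.7% confidence, in either direction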;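 further: slope of fluorescence ratio to pre-addition baseline per second over 15 to 24 s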). As to conditions: thallium flux BTC fluorescence, at 10 µM, actives lie on both sides.
A short description of experiment [7]: inhibitors of Sendai virus-induced IRF3 signaling, primary screen, TLR/RLR signaling modifier project, cell-based, Sendai virus stimulus, luciferase, 10K MLSCN set (AID 602276;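 active means inhibition at or above 50% at 10 µM; inactive means inhibition below 50%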;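 further: firefly luciferase from ISG56 promoter only with Renilla not read in this screen; 0% = Sendai virus plus DMSO and 100% = medium plus DMSO without virus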). To be noted: HEK293 RL24 IRF3 luciferase reporter, at 10 µM, stronger effect = higher value.
A short description of experiment [8]: inhibitors of poly I:C-induced TLR3 signaling, primary screen, cell-based, poly I:C stimulus, luciferase, 10K MLSCN set (AID 602277;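 active means inhibition of the reporter signal at or above 50%; inactive means inhibition below 50%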). As to conditions: HEK293-TLR3 RL24 IRF3 luciferase reporter, at 10 µM, stronger effect = higher value.

Sequence of Voltage-gated potassium channel subunit beta-2 (Rattus norvegicus) (P62483 whole entry, looked up): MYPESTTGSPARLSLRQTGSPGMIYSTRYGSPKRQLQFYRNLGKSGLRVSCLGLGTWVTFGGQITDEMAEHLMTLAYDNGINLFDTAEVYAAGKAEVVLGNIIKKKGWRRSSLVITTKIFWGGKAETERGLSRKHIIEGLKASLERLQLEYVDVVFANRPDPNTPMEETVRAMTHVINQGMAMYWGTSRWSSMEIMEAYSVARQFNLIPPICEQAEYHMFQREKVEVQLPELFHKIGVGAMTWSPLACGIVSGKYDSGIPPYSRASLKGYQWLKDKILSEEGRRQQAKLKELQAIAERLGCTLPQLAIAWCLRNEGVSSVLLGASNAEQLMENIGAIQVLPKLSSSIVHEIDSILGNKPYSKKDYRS
Sequence of Alpha-2C adrenergic receptor (Homo sapiens) (P18825 whole entry, looked up): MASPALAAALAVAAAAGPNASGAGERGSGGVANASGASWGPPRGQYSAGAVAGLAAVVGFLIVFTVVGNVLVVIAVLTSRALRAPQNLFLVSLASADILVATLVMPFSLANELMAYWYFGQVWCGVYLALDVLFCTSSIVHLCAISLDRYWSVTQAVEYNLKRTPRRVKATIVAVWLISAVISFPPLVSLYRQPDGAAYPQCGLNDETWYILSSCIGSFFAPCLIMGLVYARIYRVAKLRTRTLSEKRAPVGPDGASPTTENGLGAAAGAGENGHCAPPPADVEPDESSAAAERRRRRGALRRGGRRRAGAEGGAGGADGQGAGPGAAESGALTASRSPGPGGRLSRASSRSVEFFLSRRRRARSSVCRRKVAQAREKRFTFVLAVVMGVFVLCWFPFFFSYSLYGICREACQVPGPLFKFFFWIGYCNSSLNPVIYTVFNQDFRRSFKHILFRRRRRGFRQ

As for `COc1ccc(NC(=O)N(C2CCCCC2)C2CCN(C(C)C)CC2)c(OC)c1`, in experiment [1], the cell count was 676. Besides, the inhibition was -7.8% (inactive) in experiment [1], -10.8% (inactive) in experiment [3], 2.2% (inactive) in experiment [7] and 15.1% (inactive) in experiment [8]. Moreover, in experiment [2], the inhibition of aggregation is -12.8% (inactive). The nuclei count in experiment [2] was found to be 79.5%; in experiment [3], 109%. In addition, in experiment [4], the fluorescence slope is -0.518 (inactive). In experiment [5], the NADPH fluorescence slope was 9.2e-06 (inactive). For the same compound, in experiment [6], the slope is 0.0051 (inactive).

For `OCCn1c(-c2ccc3c(c2)OCO3)csc1=Nc1ccccc1`, in experiment [1], the cell count is 565. For the same compound, the inhibition was 0.2% (inactive) in experiment [1], -41.5% (inactive) in experiment [3], -34% (inactive) in experiment [7] and -121% (inactive) in experiment [8]. Moreover, in experiment [2], the inhibition of aggregation is -0.6% (inactive). Besides, the values for the nuclei count in experiment [2] and in experiment [3] were 66.3% and 112%, respectively. Also, in experiment [4], the fluorescence slope is -0.59 (inactive). Moreover, the NADPH fluorescence slope in experiment [5] was -2.7e-05 (inactive). For the same compound, the slope in experiment [6] is 0.00284 (inactive).

On to `CCc1nc(C)ccc1OCC(=O)O`, for which, in experiment [1], the cell count is 332. Besides, the inhibition in experiment [1] was 1% (inactive); in experiment [3], 9.9% (inactive); in experiment [7] it was -11.9% (inactive); in experiment [8], -14.7% (inactive). Further, the inhibition of aggregation in experiment [2] was -30% (inactive). In addition, the nuclei count came to 89.2% in experiment [2] and 102% in experiment [3]. Besides, the fluorescence slope in experiment [4] is -0.459 (inactive). Besides, the NADPH fluorescence slope in experiment [5] was -6.3e-05 (inactive). For the same compound, the slope in experiment [6] is 0.00578 (inactive).

Regarding `O=C(CN1C(=O)c2ccccc2C1=O)Nc1ccccc1C(=O)N1CCCC1`, the cell count in experiment [1] turned out to be 407. The inhibition is 4% (inactive) in experiment [1], -13.3% (inactive) in experiment [3], 4.76% (inactive) in experiment [7] and 11.3% (inactive) in experiment [8]. Moreover, the inhibition of aggregation in experiment [2] is -27.4% (inactive). Also, the values for the nuclei count in experiment [2] and in experiment [3] were 112% and 97.4%, respectively. Also, the fluorescence slope in experiment [4] is -0.594 (inactive). Besides, in experiment [5], the NADPH fluorescence slope was -2.3e-05 (inactive). Besides, in experiment [6], the slope was 0.00562 (inactive).

With `COCCNC(=O)C(c1ccc(C)o1)N(Cc1ccc(OC)cc1)C(=O)Cn1nnc2ccccc21` (centres undefined), the cell count in experiment [1] stood at 249. The inhibition is 7% (inactive) in experiment [1], 25.3% (inactive) in experiment [3], 10.1% (inactive) in experiment [7] and 6.31% (inactive) in experiment [8]. Besides, in experiment [2], the inhibition of aggregation is -3.6% (inactive). The nuclei count in experiment [2] turned out to be 93.1%; in experiment [3] it was 82.9%. In addition, the fluorescence slope in experiment [4] was -0.648 (inactive). Also, the NADPH fluorescence slope in experiment [5] is -1.9e-05 (inactive). Also, in experiment [6], the slope was 0.00364 (inactive).

For the compound `CCCCn1c(NC(=O)CC)c(C#N)c2nc3ccccc3nc21`, the cell count in experiment [1] turned out to be 273. Besides, the inhibition in experiment [1] is -0.9% (inactive); in experiment [3] it was 45.9% (inactive); in experiment [7], 16.1% (inactive); in experiment [8], 9.45% (inactive). For the same compound, the inhibition of aggregation in experiment [2] was 31.7% (inactive). The nuclei count was determined as 80.6% in experiment [2] and 64.7% in experiment [3]. For the same compound, the fluorescence slope in experiment [4] is -0.0219 (inactive). In addition, in experiment [5], the NADPH fluorescence slope was -1.3e-05 (inactive). For the same compound, in experiment [6], the slope was 0.00421 (inactive).

Consider `COc1ccc(CCNC(=O)CSc2nncn2N)cc1OC`, for which, in experiment [1], the cell count was 641. Besides, the inhibition in experiment [1] is -3.2% (inactive); in experiment [3], -29.4% (inactive); in experiment [7], 12.1% (inactive); in experiment [8], 21.1% (inactive). In addition, in experiment [2], the inhibition of aggregation was 24.1% (inactive). The nuclei count in experiment [2] turned out to be 81.6%; in experiment [3], 122%. In experiment [4], the fluorescence slope was -0.345 (inactive). In experiment [5], the NADPH fluorescence slope is -1.6e-05 (inactive). Besides, the slope in experiment [6] was 0.00364 (inactive).

With `CCOc1cc(C(=O)NCc2ccncc2)cc(OCC)c1OCC`, the cell count in experiment [1] came to 596. Moreover, the inhibition in experiment [1] is 1.6% (inactive); in experiment [3], -121% (inactive); in experiment [7], 7.46% (inactive); in experiment [8], 18.3% (inactive). Moreover, in experiment [2], the inhibition of aggregation was 3.9% (inactive). For the same compound, the nuclei count in experiment [2] is 100%; in experiment [3] it was 114%. Besides, the fluorescence slope in experiment [4] is -0.407 (inactive). In addition, in experiment [5], the NADPH fluorescence slope was -4.6e-05 (inactive). For the same compound, the slope in experiment [6] is 0.00658 (inactive).

Take `Cc1nc2scc(-c3cccs3)c2c(=O)n1-n1cccc1`: the cell count in experiment [1] came out at 506. Also, the inhibition in experiment [1] is 10.6% (inactive); in experiment [3] it was -398% (inactive); in experiment [7], 4.56% (inactive); in experiment [8], 18.4% (inactive). In experiment [2], the inhibition of aggregation was 10.9% (inactive). Moreover, the nuclei count stood at 102% in experiment [2] and 140% in experiment [3]. In addition, the fluorescence slope in experiment [4] was -0.333 (inactive). Besides, the NADPH fluorescence slope in experiment [5] is 1.9e-05 (inactive). The slope in experiment [6] is 0.00572 (inactive).

For `Cc1cccc(C2CC(c3ccc(Br)cc3)Nc3nc(N)nn32)c1` (centres undefined), the cell count in experiment [1] was determined as 683. Further, the inhibition in experiment [1] was -15.7% (inactive); in experiment [3], -5.8% (inactive); in experiment [7] it was 20.8% (inactive); in experiment [8], 25.1% (inactive). The inhibition of aggregation in experiment [2] is -3% (inactive). Besides, the results for the nuclei count in experiment [2] and in experiment [3] were 95.1% and 105%, respectively. For the same compound, the fluorescence slope in experiment [4] is -0.443 (inactive). In addition, the NADPH fluorescence slope in experiment [5] is -5.3e-05 (inactive). The slope in experiment [6] is 0.00633 (inactive).

For `CC12CCC(C(=O)N3CCCCC3)(CC1=O)C2(C)C` (centres undefined), the cell count in experiment [1] is 483. Also, the inhibition was 2% (inactive) in experiment [1], -305% (inactive) in experiment [3], 10.9% (inactive) in experiment [7] and 28.7% (inactive) in experiment [8]. Besides, the inhibition of aggregation in experiment [2] is -4.8% (inactive). The values for the nuclei count in experiment [2] and in experiment [3] were 99.5% and 126%, respectively. The fluorescence slope in experiment [4] is -0.299 (inactive). Moreover, the NADPH fluorescence slope in experiment [5] was 8.8e-06 (inactive). The slope in experiment [6] is 0.00667 (inactive).

As to `COc1ccc(OC)c(NC(=O)c2nnn(Cc3ccc(Br)cc3F)c2N)c1`, the cell count in experiment [1] was found to be 777. Moreover, the inhibition is 0.6% (inactive) in experiment [1], -25.4% (inactive) in experiment [3], 1.6% (inactive) in experiment [7] and 5.74% (inactive) in experiment [8]. For the same compound, in experiment [2], the inhibition of aggregation is 20.9% (inactive). The values for the nuclei count in experiment [2] and in experiment [3] were 99.3% and 116%, respectively. Also, the fluorescence slope in experiment [4] is -0.525 (inactive). The NADPH fluorescence slope in experiment [5] is -1.8e-05 (inactive). Besides, the slope in experiment [6] was 0.00503 (inactive).

As for `CCC(Sc1nc2sc(C(=O)OC)c(C)c2c(=O)n1N)C(=O)NCC1CCCO1` (centres undefined), the cell count in experiment [1] is 477. Besides, the inhibition is 7.5% (inactive) in experiment [1], 12% (inactive) in experiment [3], 7.5% (inactive) in experiment [7] and 11.6% (inactive) in experiment [8]. The inhibition of aggregation in experiment [2] is -2.8% (inactive). The values for the nuclei count in experiment [2] and in experiment [3] were 117% and 98.2%, respectively. The fluorescence slope in experiment [4] is -0.592 (inactive). In experiment [5], the NADPH fluorescence slope was -6.1e-05 (inactive). In addition, the slope in experiment [6] is 0.00714 (inactive).

For `CCOC(=O)C1=C(O)C(=O)N(c2ccc(S(N)(=O)=O)cc2)C1c1ccccc1` (centres undefined), the cell count in experiment [1] was 431. Moreover, the inhibition in experiment [1] is -0.4% (inactive); in experiment [3] it was -31.8% (inactive); in experiment [7] it was 2.23% (inactive); in experiment [8], -14.6% (inactive). Further, the inhibition of aggregation in experiment [2] was -10.8% (inactive). In addition, the nuclei count was found to be 108% in experiment [2] and 117% in experiment [3]. Besides, the fluorescence slope in experiment [4] was -0.61 (inactive). For the same compound, in experiment [5], the NADPH fluorescence slope was -1.5e-05 (inactive). Also, the slope in experiment [6] was 0.00391 (inactive).
